GDH-TPI inh: GDH-TPI coupled enzyme inhibition counter-screen; GDH-TPI coupled enzyme counterscreen, NADH absorbance; inhibition, % at 4.8 µM; actives 1.2% (n = 360,000); AID 588335;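 further: 0% = DMSO wells and 100% = wells lacking the enzyme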
MazF activator: activators of E. coli MazEF toxin-antitoxin RNase; P0AE70; FAM/BHQ RNA-DNA oligo cleavage fluorescence, 5 h; activation, % at 20 µM; actives 0.32% (n = 350,000); AID 504720; in the data active means activation above about 50%
Target sequence (P0AE70 whole entry, looked up): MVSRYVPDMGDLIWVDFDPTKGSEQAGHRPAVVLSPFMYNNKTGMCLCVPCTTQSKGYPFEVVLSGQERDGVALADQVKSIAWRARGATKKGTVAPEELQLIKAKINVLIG
FBA Mtb inh: Mtb fructose-bisphosphate aldolase inhibition. inhibition, % at 1 µM. purified M. tuberculosis FBA, fluorescence read-out. AID 588726. actives 2.3% (n = 360,000); in the data active means inhibition above about 27%;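 further: 0% = vehicle and 100% = reference inhibitor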
Target sequence (P9WQA3 whole entry, looked up): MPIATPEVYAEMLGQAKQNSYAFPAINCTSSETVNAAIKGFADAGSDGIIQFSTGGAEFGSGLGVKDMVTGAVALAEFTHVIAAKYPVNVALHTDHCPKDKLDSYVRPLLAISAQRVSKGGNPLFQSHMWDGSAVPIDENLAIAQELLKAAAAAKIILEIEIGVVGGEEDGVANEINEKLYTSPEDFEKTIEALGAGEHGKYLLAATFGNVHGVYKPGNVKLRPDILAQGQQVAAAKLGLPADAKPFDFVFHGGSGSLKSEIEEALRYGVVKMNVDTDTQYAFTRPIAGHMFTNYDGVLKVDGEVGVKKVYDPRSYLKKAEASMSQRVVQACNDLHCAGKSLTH
Mtb bLac sens: beta-lactam sensitization of Mtb H37Rv. M. tuberculosis H37Rv growth with meropenem, percent inhibition. inhibition, % at 25 µM. actives 0.27% (n = 330,000); call rule not given here;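 further: growth measured after seven days incubation then overnight dye step; 0% = bacteria only wells and 100% = bacteria with antibiotic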
CCHF vOTU inh: CCHFV vOTU protease inhibition. Pep-AMC fluorescence. inhibition, % at 11.5 µM. actives 0.55% (n = 370,000). AID 651958; further: 0% = vehicle wells with enzyme and 100% = no enzyme wells
Active calls of the source: *; . = no result shown; + = active, no number. Only some compounds are listed: those with a hit (about 4% of all), similar ones and a draw of the others. Unless noted, no stated cut-off is given here; in the data, active means inhibition above about 30%; inactive means the rest.

SMILES	GDH-TPI inh	MazF activator	FBA Mtb inh	Mtb bLac sens	CCHF vOTU inh
CCN1CCN(CCCNC(=O)c2cc3cc4ccc(OC)cc4nc3o2)CC1	25	7	+	1	.
Cc1csc(CNc2ncnc3ccc(-c4cccc(Cl)c4)cc23)c1	11	-23	7	13	-1
OCCCNc1nc(-c2ccccc2)c2cc(Br)ccc2n1	0	8	13	4	-38
CC(C)OC(=O)c1c(N)n(CCCN2CCOCC2)c2nc3ccccc3nc12	12	0	147*	-7	-204
COc1ccc(OC)c(C(=O)c2c(C)oc3cc([N+](=O)[O-])c(O)c([N+](=O)[O-])c23)c1	36*	-8	-13	1	3
Cc1cc(N2CCNC[C@H]2C)ccc1N1C[C@@H](C)O[C@@H](C)C1	.	.	.	.	-10
FC(F)(F)c1ccccc1Cc1c(-c2ccco2)nc2c3ccccc3ccn12	.	.	.	.	8
O=C1C(=Cc2cccn2-c2ccc(O)cc2)C(=O)c2ccccc21	17	263*	-4	3	-8
CCN(CC)c1ccc(C=Nc2cc(C)ccc2C)c(O)c1	38*	2	-2	7	8
CC(C)(C)c1cc[n+](-c2[nH]c(=O)sc2/C=N/NC([S-])=Nc2ccccc2)cc1	37*	-89	-8	2	8
COC(=O)[C@]12C[C@H](CC(=O)N3CCN(C(=O)c4ccco4)CC3)C(=O)N(Cc3ccco3)C1=C[C@H](C(C)(C)C)O[C@@H]2C	.	.	.	.	3
O=C(CCc1ccccc1-c1ccccc1CCNC(=O)c1ccccc1)NCc1ccccc1	.	.	.	.	8
CC(=O)Oc1ccc(C(=O)Nc2ccccc2NC(=O)c2ccc(OC(C)=O)cc2)cc1	-4	5	2	6	11
CN(C)C=Nc1nc2c(Br)ccc(Br)c2cc1C(=O)NCC(C)(C)C	.	.	.	.	-1
CCOC(=O)C1CCN(C(=O)c2cc3cc4ccc(C)cc4nc3o2)CC1	32*	4	7	6	-4
COc1ccc(C(=O)/C=C/c2ccc(O)cc2)c(O)c1CC=C(C)C	10	-20	-5	.	20
N=c1c(C(=O)NCc2ccco2)cc2c(=O)n3ccccc3nc2n1CCc1ccccc1	9	7	126*	6	-56
COCc1[nH]nc2c1C(c1ccccc1)NC2=O (stereo not given)	.	.	.	.	5
COc1ccccc1C1CC(c2ccc(NS(C)(=O)=O)cc2)=NN1C(=O)c1ccccc1 (stereo not given)	9	1	-12	5	1
CO[C@H]1/C=C/O[C@@]2(C)Oc3c(C)c(O)c4c(O)c(c(C=NN5CCN(C)CC5)c(O)c4c3C2=O)NC(=O)/C(C)=C\C=C\[C@H](C)[C@H](O)[C@@H](C)[C@@H](O)[C@@H](C)[C@H](OC(C)=O)[C@@H]1C	13	-4	-7	100	17
CN(CC(=O)Nc1ccc(F)cc1)C(=O)COC(=O)CNC(=O)c1sc2ccccc2c1Cl	4	70*	-2	7	1
Cc1ccc(/C=N/N=C2/NC(=O)C(CC(=O)Nc3ccccc3)S2)o1 (stereo not given)	30	-9	-1	2	-6
C[C@@H]1C(c2cccc(Cl)c2)=NN(c2ccc(Br)cc2)[C@H]1C(=O)N1CCOC1=O	16	-11	56*	.	.
COc1cc(/C=C2\SC(N3CCCCC3)=NC2=O)cc(OC)c1OC	33*	-1	0	7	13
O=C(N/N=C/c1ccc(OC(=O)c2ccccc2)cc1)c1cccnc1	0	8	+	-3	10
SMILES	GDH-TPI inh	MazF activator	FBA Mtb inh	Mtb bLac sens	CCHF vOTU inh
CC1=NN(c2cccc([N+](=O)[O-])c2)C(=O)C1	9	0	-3	0	13
COc1cc(Cn2c3ccc(NC(=O)NCc4ccc(F)cc4)cc3c(=O)n2C)ccc1F	9	.	146*	.	-129
O=C(O)c1ccc(N/N=C/c2cccc3nccnc23)cc1	46*	7	-4	13	3
COc1ccc(NC(=O)CN(C)C(=O)c2cc(-c3ccc(Cl)cc3)nc3ccccc23)cc1	7	-9	-2	3	1
CCOC(=O)Cn1cc(CN2CCS(=O)(=O)N(Cc3ccc(Cl)cc3)C(C(=O)OC)C2)nn1 (stereo not given)	.	.	.	.	-6
O=C(Cn1cnnn1)NC1CCCN(Cc2ccccc2F)C1 (stereo not given)	-8	0	0	3	5
CC(C1=CCCCC1)c1cnn(C)c1 (stereo not given)	.	.	.	.	7
CC(C)Cn1c(N)c(C(=O)COC(=O)c2nccnc2N)c(=O)n(C)c1=O	15	-5	+	-7	-147
CCc1nn2c(NCCCO)cc(C)nc2c1-c1ccc(F)cc1	-1	6	-1	7	-2
Cc1csc(NC(=O)CSc2nc3[nH]c(=O)cc(O)c3s2)n1	32*	5	9	.	-6
CC(C)CCNC(=O)c1cc2c(s1)-c1ccccc1S(=O)(=O)C2	32*	3	15	6	-4
CCn1c(=O)c(=O)[nH]c2cc(C(=O)NC3CCCc4ccccc43)ccc21 (stereo not given)	31*	10	5	9	-1
CCn1cc(-c2cc(C(=O)O)c3ccccc3n2)c(C)n1	8	0	130*	-1	-59
O=C(Cc1c[nH]c2ccccc12)Nc1ccc(Nc2cccnc2)c(-c2cc(F)cc(F)c2)c1	.	.	.	.	4
COc1ccc(/C=C/c2nc3ccccc3n2C)cc1	65*	10	7	22	-9
CCN(CC)C(=O)C(=O)c1ccn(-c2c(C)csc2C(=O)OC)c1	5	5	3	-2	-10
COC(=O)[C@]12C[C@H](CC(=O)N3CCN(C(=O)C4CC4)CC3)C(=O)N(Cc3cccc4ccccc34)C1=C[C@H](C(C)C)O[C@@H]2C1CC1	.	.	.	.	4
CCOC(=O)c1csc(NC(=O)c2cc3ccccc3o2)n1	43*	-4	-1	3	11
COc1ccc(-c2nc3ccccc3nc2-c2ccc(OC)c(OC)c2)cc1OC	-8	4	-4	0	0
CN1C(=O)N(C)N(Cc2ccccc2)C(=O)N1Cc1ccccc1	.	.	.	.	1
CC(SCc1cc(=O)n2c([nH]c3ccccc32)c1C#N)C(=O)O (stereo not given)	-3	-19	21	-4	3
COc1ccccc1C(=O)NCc1ccccc1	-2	-3	2	10	0
CCOC(=O)c1cc(Cl)c2c(ccc3ccccc32)n1	9	6	1	.	0
COc1ccc(CN2CCc3c([nH]c4ccccc34)C2)cc1Br	43*	15	11	-6	14
O=C(CCn1nnc(-c2cccs2)n1)NCc1ccco1	.	.	.	.	-8
Nc1c(C(=O)Nc2ccccc2F)sc2nc(Cc3ccccc3)cc(C(F)(F)F)c12	9	+	0	3	-9

Screening data: PubChem, several laboratories
